A number with no mark means an inactive call. Active and inactive are the calls of the source. The rule behind the calls is not given here.
Test: C difficile toxins, biochemical counterscreen, UDPG substrate absence, confirmatory dose response (AID 720650)
Conditions: series mostly up to 19.5 µM
Work on CC(=O)Nc1ccc(OC(=O)Oc2ccc(NC(C)=O)cc2)cc1 yielded an AC50 of over 39 µM.
In the case of CSc1cccc(NC(=O)CCc2ccccc2)c1, the AC50 is reported as “inactive”.
For CCNC(=O)C[C@@H]1CC[C@H]2[C@@H](COc3ccc(NC(C)=O)cc3C(=O)N2C)O1, the AC50 was “inactive”.
With COc1cc(/C=C/C(=O)OCC(=O)NC(=O)NC(C)C)ccc1O the AC50 was “inactive”.
With COC(=O)C1=C[C@@H](C(=O)OC)[C@@H]2C3=C(C(=O)[C@]2(C)NC(=O)c2ccccc2)[C@H](C)n2c(=O)n(C)c(=O)n2[C@@H]3C1 the AC50 was “inactive”.
With O=C1Nc2ccc(Br)cc2C1Cc1ccccc1F (centres undefined) the AC50 was 7.69 µM (active).
CCOC(=O)c1c(C)[nH]c(C)c1C(=O)COC(=O)/C=C/c1ccco1 gave an AC50 of over 39 µM.
With CCn1c(C)nc2cc(C(=O)N/N=C/c3ccc(O)cc3)ccc21 the AC50 was 15.1 µM (active).
In the case of CN1c2ccc(-c3ccccc3)cc2[C@H]2[C@H](CCN2C(=O)CN2CCOCC2)[C@H]1CO, the AC50 is reported as 7.83 µM (active).
In the case of S=C(c1cn(Cc2ccccc2)c2ccccc12)N1CCOCC1, the AC50 is reported as “inactive”.
In the case of COc1ccc(/C=C(/C#N)C(=O)Nc2ccc(O)cc2)cc1C(=O)O, the AC50 is reported as 12.2 µM (active).
In the case of CSc1nc2c(c(=O)[nH]c(=O)n2C)n1Cc1ccccc1, the AC50 is reported as “inactive”.
Oc1ccc(Cc2ccccc2Cl)c(O)c1 showed an AC50 of over 39 µM.
For NS(=O)(=O)c1ccc(CCNC(=O)c2ccc(CS(=O)(=O)c3ccc(Br)cc3)o2)cc1, the AC50 was “inactive”.
With COCC(=O)N1CC[C@@H]2[C@H]1c1cc(-c3ccc(OC)cc3)ccc1N(C)[C@H]2CO the AC50 was 10.2 µM (active).
With C=CCn1c(C)cc(C(=O)COC(=O)CCc2cc(OC)c(OC)c(OC)c2)c1C the AC50 was “inactive”.
With Cc1ccc(NNC(=O)c2ccno2)c(C)c1 the AC50 was 5.41 µM (active).
In the case of CNC(=O)C1CCN(S(=O)(=O)c2c(C)noc2/C=C/c2ccc(OC)cc2)CC1, the AC50 is reported as “inactive”.
In the case of Oc1ccc(/C=N/n2cc(-c3ccccc3)[nH]c2=S)cc1, the AC50 is reported as 6.42 µM (active).
With CC(=O)c1ccc(NC(=O)CNCC(c2ccccc2)N(C)C)cc1 (centres undefined) the AC50 was “inactive”.
With CNC(=O)C1CCN(S(=O)(=O)c2c(C)noc2/C=C/c2ccccc2F)CC1 the AC50 was “inactive”.
In the case of COc1cc(/C=N/NC(=O)c2nnn(-c3nonc3N)c2C(C)C)ccc1O, the AC50 is reported as “inactive”.
In the case of CCc1ccc(Nc2n[n+](-c3ccccc3)c(-c3ccc(OC)c(Br)c3)s2)cc1, the AC50 is reported as “inactive”.
With O=C(O)C1CCC(CN(Cc2cccc(Br)c2)C(=S)Nc2ccccc2F)CC1 (centres undefined) the AC50 was “inactive”.
With CC1CCCN(C(=S)Nc2ccc(F)cc2)C1 (centres undefined) the AC50 was “inactive”.
O=C(N/N=C/c1ccc(O)c(O)c1)C1CC1 gave an AC50 of over 39 µM.
For Cc1cccc(N/N=C/c2ccncc2)c1, the AC50 was 1.1 µM (active).
With COc1cc(/C=N/NC(=O)C2COc3ccccc3O2)ccc1O (centres undefined) the AC50 was “inactive”.
With Cc1ccccc1C(C(=O)NC1CCCCC1)N(C(=O)c1ccccn1)c1cccnc1 (centres undefined) the AC50 was “inactive”.
With Cc1ccc(S(=O)(=O)N2CCCC2C(=O)Nc2ccc(O)cc2)cc1 (centres undefined) the AC50 was 16.6 µM (active).
In the case of COc1cc(/C=N/Nc2ccccn2)ccc1O, the AC50 is reported as over 39 µM.
In the case of COc1ccc(OCc2cc(-c3ccc(Cl)cc3)no2)cc1, the AC50 is reported as “inactive”.
For O=C(C[C@@H]1CC[C@@H]2[C@H](COC[C@@H](O)CN2C(=O)Nc2ccc(Cl)c(Cl)c2)O1)NCc1ccncc1, the AC50 was “inactive”.
With O=P1(Oc2ccccc2)OCCCS1 (centres undefined) the AC50 was “inactive”.
With CN1c2ccc(-c3ccccc3)cc2[C@@H]2[C@@H](CCN2C(=O)CN2CCOCC2)[C@@H]1CO the AC50 was 7.03 µM (active).
With COc1cc(NC(=O)CCc2nnc3ccc(N4CCC(C)CC4)nn23)cc(OC)c1 the AC50 was “inactive”.
For O=C(NC(=S)NNS(=O)(=O)c1ccccc1)c1cccnc1, the AC50 was “inactive”.
With NC1=NC[C@H](Cc2ccc(O)cc2)N1CCc1cc(C(F)(F)F)cc(C(F)(F)F)c1 the AC50 was “inactive”.
With O=C(OCn1nnc2ccccc2c1=O)c1cc2ccccc2o1 the AC50 was “inactive”.
